Pol iota inh = qHTS for Inhibitors of Polymerase Iota. DNA polymerase iota (Homo sapiens), Q9UNA4. Pol iota fluorescent replication assay, 10 min. Potency, µM (highest dose often 115 µM), usual class: inhibitors. hit rate 1% among 390,000. AID 588590, 2011
Target sequence (Q9UNA4 whole entry, looked up): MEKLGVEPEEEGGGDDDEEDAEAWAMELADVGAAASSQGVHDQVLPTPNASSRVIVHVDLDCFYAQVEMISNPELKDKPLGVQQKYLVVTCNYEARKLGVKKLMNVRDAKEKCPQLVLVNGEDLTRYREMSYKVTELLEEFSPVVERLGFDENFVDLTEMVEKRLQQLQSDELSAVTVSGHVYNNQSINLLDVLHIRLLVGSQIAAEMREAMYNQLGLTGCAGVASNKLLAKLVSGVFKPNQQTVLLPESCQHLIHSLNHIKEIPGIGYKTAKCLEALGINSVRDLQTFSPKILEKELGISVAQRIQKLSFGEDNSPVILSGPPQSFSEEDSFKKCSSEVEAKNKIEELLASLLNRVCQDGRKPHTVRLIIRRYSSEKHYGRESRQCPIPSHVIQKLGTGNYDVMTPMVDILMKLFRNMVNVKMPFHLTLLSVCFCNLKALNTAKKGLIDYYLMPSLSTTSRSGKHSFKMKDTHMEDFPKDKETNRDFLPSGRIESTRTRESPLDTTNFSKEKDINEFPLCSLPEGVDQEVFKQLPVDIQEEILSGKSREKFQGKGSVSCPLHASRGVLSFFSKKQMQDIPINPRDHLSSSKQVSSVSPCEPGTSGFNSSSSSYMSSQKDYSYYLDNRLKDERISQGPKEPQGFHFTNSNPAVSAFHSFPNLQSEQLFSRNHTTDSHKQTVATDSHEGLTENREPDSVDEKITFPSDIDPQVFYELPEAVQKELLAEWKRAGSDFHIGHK
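Fluorescent replication assay read twice, at 0 min and 10 min after adding 50 nM (final) substrate. Enzyme (10 nM) and compounds were first incubated 15 min at room temperature; enzyme-free buffer wells were negative controls.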
PI5P4K alpha inh = qHTS for Inhibitors of phosphatidylinositol 5-phosphate 4-kinase (PI5P4K) | max response, % | AID 652105, 2013 | PI5P4Kalpha enzyme, ADP-Glo luminescence, 60 min; active compounds read low | Phosphatidylinositol 5-phosphate 4-kinase type-2 alpha (Homo sapiens), P48426 | hit rate 1.2% among 330,000; active = max response of -50% or lower; inconclusive = between -30% and -50%; inactive = -30% or higher; also: value at the top dose of about 77 µM
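Quantitative HTS of the MLSMR library against PI5P4Kalpha with substrate. ATP added last at 5 microM final; room temperature, 60 minutes. Remaining ATP depleted, ADP converted and read as luminescence.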
WRN helicase inh = qHTS for Inhibitors of WRN Helicase. Bifunctional 3'-5' exonuclease/ATP-dependent helicase WRN (Homo sapiens), Q14191. WRN helicase unwinding, fluorescent forked duplex, kinetic. Potency, µM (titrated, usually from 114 µM), usual class: inhibitors. hit rate 0.46% among 360,000. AID 651768, 2012; also: nearly all actives have a fitted effect of over 55% in size
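WRN at 20 nM final preincubated with compound 15 min at room temperature; reaction started with 100 nM fluorophore/quencher forked duplex oligonucleotide and 2 mM ATP final. Unwinding followed kinetically by red fluorescence (ex 525, em 598 nm).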
Pol kappa inh = qHTS for Inhibitors of Polymerase Kappa | Potency, µM (top dose mostly 107 µM), usual class: inhibitors | hit rate 0.53% among 400,000 | AID 588579, 2011 | purified Pol kappa, fluorescent DNA synthesis assay, 10 min
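10 nM Pol kappa was preincubated with compounds for 15 min at room temperature. Reaction started with 50 nM (final) substrate. Fluorescence read kinetically at 0 and 10 min.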
Pol beta inh = qHTS Assay for Inhibitors of DNA Polymerase Beta; P06746; Pol beta primer extension/strand displacement, fluorescence kinetic; Potency, µM (top dose mostly 114 µM), usual class: inhibitors; hit rate 1.3% among 340,000; AID 485314, 2010
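Kinetic readout of DNA synthesis with strand displacement by Pol beta. Compound and 10 nM enzyme sit 15 min at room temperature; 50 nM substrate starts the reaction, read immediately and at 10 min.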
Pol eta inh = qHTS for Inhibitors of Polymerase Eta; DNA polymerase eta (Homo sapiens), Q9Y253; recombinant Pol eta, fluorescent DNA replication assay; Potency, µM (titrated, usually from 114 µM), usual class: inhibitors; hit rate 1.2% among 390,000; AID 588591, 2011
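Pol eta at 10 nM preincubated with compounds 15 min at room temperature; reaction started with fluorescent substrate (50 nM final) and read kinetically at 0 and 10 min.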
A number is an active result; 0 = inactive; ? = inconclusive; - = no result given; [ ] = another dose, or the depositor's remark. A selection: hits, their analogues and other compounds. The true share with any hit is near 2.8%. Unless noted, calls follow the shape of the dose curve; as a rule, active = well fitted curve in the direction sought with a large enough effect; inconclusive = small, poorly fitted or top-dose-only effect, or another doubt; inactive = no such curve, though single readings can be large; an effect the other way counts as inactive or inconclusive.

SMILES	Pol iota inh	PI5P4K alpha inh	WRN helicase inh	Pol kappa inh	Pol beta inh	Pol eta inh
Cc1coc2c(C)c3oc(=O)c(CCC(=O)NCCc4ccccc4)c(C)c3cc12	0	-	-	0	0	0
O=C1Nc2ccccc2C1=NN1CCCCCC1	0	0	0	0	-	0
CCc1ccccc1NC(=O)C1CCN(C2=NS(=O)(=O)C(c3ccc(C)c(C)c3)=C2C)CC1	0	-	-	0	13µM	-
O=C(CNC(=O)C1CCCCC1)OCc1ccccc1	0	-	-	0	-	-
Cc1ccc(Oc2ccc3c(c2)C(=O)N(c2ccc(S(=O)(=O)Nc4nccs4)cc2)C3=O)cc1	?	-	?	0	0	89µM
Cc1cc(C)cc(NC(=O)C2CCCN(c3nnc(-n4c(C)ccc4C)s3)C2)c1 (stereo not drawn)	0	-	-	0	0	0
O=c1c2ccccc2sn1-c1ccc(S(=O)(=O)N2CCCCC2)cc1	0	-	0	0	-	0
Cc1cc2c(c(=O)o1)C1O[C@](c3ccsc3)(Cc3cc(C#N)ccc31)O2	-	-	-	-	10µM	-
Cc1cc(S(=O)(=O)C(CNC(=O)c2ccc(OC(C)C)cc2)c2cccs2)ccc1F (stereo not drawn)	0	-	-	0	0	?
CN(C)c1ccc(C=c2c3ccccc3n3c2c2c([n+]3C)CCCC2)cc1	0	0	22µM	0	-	?
CCCn1nc(C(=O)Nc2cccc(S(=O)(=O)N3CCOCC3)c2)c2ccccc2c1=O	-	0	0	-	-	0
Cc1cc(O)c(-c2cc(O)c(C)cc2O)cc1O	?	-67	0	?	0	0
COc1nnc(-c2ccccc2)s1	0	0	0	0	?	0
Nc1ccc(N(CCO)CCO)cc1	2.82µM	0	0	0	17.8µM	0
COc1ccc(/C=C/c2nnc(NC(=O)COc3ccc(Cl)cc3)s2)cc1	0	-	-	0	-	-
O=C1CCCc2oc3ccc(NS(=O)(=O)c4cccc5cccnc45)cc3c21	?	0	0[11.6 µM]	0	0	89µM
COc1cc(/C=C/c2nc3ccccc3c(=O)[nH]2)cc(Br)c1O	?	0	0[11.6 µM]	0	?	?
Cc1ccc(OCC(=O)c2ccc(Cl)s2)c([N+](=O)[O-])n1	?	-56	0	?	25µM	?
COc1cc(C2Nc3cccc4cccc(c34)N2)ccc1OC(C)=O	?	?	0	0	0	14µM
CN1CCN(S(=O)(=O)c2cccc(C(=O)Nc3sccc3C(N)=O)c2)CC1	45µM	0	0[11.6 µM]	?	-	45µM
Nc1ccc2c(c1)nc(Cc1ccccc1)n2CCO	0	0	0	0	0	0
NCCCN(Cc1ccc(Cl)c(Cl)c1)c1ccc(Br)cn1	0	-	-	0	-	-
O=S(=O)(Nc1cc2nc3ccccc3nc2n1Cc1ccccc1)c1ccc(Cl)cc1	10µM	0	?	0	?	79µM
c1cc2[nH]snc2c2nc(C3CC3)nc12	?	-	0	0	0	79µM
COc1ccc(C2C(C#N)=C(N)OC3=C2C(=O)CC(C)(C)C3)cc1 (stereo not drawn)	0	0	0	0	0	0
SMILES	Pol iota inh	PI5P4K alpha inh	WRN helicase inh	Pol kappa inh	Pol beta inh	Pol eta inh
C#CCOCCOCCOCCNc1nc(N2CCN(C(=O)CCCCCCCCCCNC(=O)[C@@H](CCSC)n3cc(CCO)nn3)CC2)nc(N2CCN(C(=O)CCCCCCCCCCNC(=O)[C@H]([C@@H](C)CC)n3cc(CCCCN=C(N)N)nn3)CC2)n1	?	-73	?	0	-	79µM
CCCOc1cccc(C2c3c(oc4ccc(F)cc4c3=O)C(=O)N2CCCN2CCOCC2)c1 (stereo not drawn)	0	-	-	0	0	0
Cc1c(OCC(N)=O)ccc2c(-c3ccccc3)cc(=O)oc12	0	0	50.1µM	0	0	?
COCC1CCN(Cc2c(C(=O)N3CCc4ccccc4C3)nc3ccc(Cl)cn23)C1 (stereo not drawn)	39.8µM	0	0[11.6 µM]	?	?	?
C=C1C=C(C(F)F)n2ncc(C(=O)N3CCN(c4ccccc4)CC3)c2N1	0	-	-	0	-	-
c1coc(-c2cnc3ccccc3n2)c1	-	0	0	-	-	0
CCOc1cc(/C=C2/SC(=S)N(Cc3ccccc3)C2=O)ccc1O	?	0	35µM	0	?	?
Cc1nc(S/C(=C/c2ccc(-c3ccc(Cl)cc3)o2)C(=O)O)n[nH]1	0	0	0	0	0	25µM
CC(C)[C@H](NC(=O)c1ccccc1)C(=O)OCC(=O)c1c(N)n(C)c(=O)n(C)c1=O	0	0	0	0	-	0
O=C(NCc1ccc2c(c1)OCO2)c1cc2c(s1)CSC2	0	-50	0	?	?	?
COc1ccc(NC(=O)Cn2c(=O)n(CCC(=O)NCc3ccccc3OC)c(=O)c3ccccc32)cc1Cl	0	-	-	0	0	0
O=C(c1cccs1)c1no[n+]([O-])c1C(=O)c1cccs1	25.1µM	0	28.2µM	0	0	0
O=C(N/N=C/c1ccccn1)c1ccco1	?	-	0	0	0	0
COc1ccc2c3c(c(=O)oc2c1)C1O[C@](c2ccsc2)(Cc2cc(C#N)ccc21)O3	-	-	-	-	3.2µM	-
COc1cccc(N2CCN(C(=O)NC3CCCCC3)CC2)c1	0	0	0	0	0	0
N#Cc1cc(Sc2ccccn2)c([N+](=O)[O-])cc1C#N	0	-86	0	0	0	0
CC(=O)c1cccc(S(=O)(=O)NC(C)C2CC3CCC2C3)c1 (stereo not drawn)	?	?	?	0	22.4µM	?
CC(C)C(=O)NC(C)C(c1cccs1)N1CCN(c2ccccc2)CC1 (stereo not drawn)	0	0	0	0	20µM	0
CCOC(=O)Cc1c(C)nc2c(-c3ccc(OC)c(OC)c3)c(C)nn2c1C	0	-	-	0	0	0
CCOC(=O)c1ccccc1NC(=O)N1CCC(N2CCN(Cc3ccccc3)C(=O)C2=O)CC1	0	-	-	0	0	0
CCN(CC)c1ccc(/C=C/c2ccc3ccc(OC)cc3[n+]2CC)cc1	?	0	56.2µM	0	0	0
O=C(O)/C=C/C(=O)Nc1ccc(Cl)c(C(=O)O)c1	?	0	0	0	?	44.7µM
Cc1cc(-c2nc3ncccc3o2)ccc1NC(=O)c1ccc([N+](=O)[O-])o1	3.5µM	-58	0	0	-	50µM
O=S1(=O)CC(N2CCSCC2)CN1Cc1cn(Cc2ccc(C(F)(F)F)cc2)nn1 (stereo not drawn)	-	0	0	-	-	-
CCOc1ccc(-c2csc(/C(C#N)=C\c3ccc(O)c([N+](=O)[O-])c3)n2)cc1	?	?	?	0	28.2µM	22.4µM
Cc1cc2c(cc1C)N[C@]1(C[C@H]3CCCC(=O)N4CC[C@@H](C1)[C@@H]34)C(=NCc1ccccc1)N2	0	-	-	0	-	-

Screening results as filed in PubChem BioAssay.
